# Compound activity: PubChem BioAssay, Broad Institute
# IDE exosite FP: insulin-degrading enzyme (human) exo-site inhibition. P14735. purified IDE, FL-6b probe fluorescence polarization; hits give low values. z-score at 20 µM. actives 6.3% (n = 17,000). AID 1259349;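 active means z-score of -3 or lower, meaning strong loss of probe binding signal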;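 further: His-tagged human IDE residues 42-1019 made in E. coli with 30 nM FL-6b probe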
# Target sequence (P14735 42-1019 limits assumed): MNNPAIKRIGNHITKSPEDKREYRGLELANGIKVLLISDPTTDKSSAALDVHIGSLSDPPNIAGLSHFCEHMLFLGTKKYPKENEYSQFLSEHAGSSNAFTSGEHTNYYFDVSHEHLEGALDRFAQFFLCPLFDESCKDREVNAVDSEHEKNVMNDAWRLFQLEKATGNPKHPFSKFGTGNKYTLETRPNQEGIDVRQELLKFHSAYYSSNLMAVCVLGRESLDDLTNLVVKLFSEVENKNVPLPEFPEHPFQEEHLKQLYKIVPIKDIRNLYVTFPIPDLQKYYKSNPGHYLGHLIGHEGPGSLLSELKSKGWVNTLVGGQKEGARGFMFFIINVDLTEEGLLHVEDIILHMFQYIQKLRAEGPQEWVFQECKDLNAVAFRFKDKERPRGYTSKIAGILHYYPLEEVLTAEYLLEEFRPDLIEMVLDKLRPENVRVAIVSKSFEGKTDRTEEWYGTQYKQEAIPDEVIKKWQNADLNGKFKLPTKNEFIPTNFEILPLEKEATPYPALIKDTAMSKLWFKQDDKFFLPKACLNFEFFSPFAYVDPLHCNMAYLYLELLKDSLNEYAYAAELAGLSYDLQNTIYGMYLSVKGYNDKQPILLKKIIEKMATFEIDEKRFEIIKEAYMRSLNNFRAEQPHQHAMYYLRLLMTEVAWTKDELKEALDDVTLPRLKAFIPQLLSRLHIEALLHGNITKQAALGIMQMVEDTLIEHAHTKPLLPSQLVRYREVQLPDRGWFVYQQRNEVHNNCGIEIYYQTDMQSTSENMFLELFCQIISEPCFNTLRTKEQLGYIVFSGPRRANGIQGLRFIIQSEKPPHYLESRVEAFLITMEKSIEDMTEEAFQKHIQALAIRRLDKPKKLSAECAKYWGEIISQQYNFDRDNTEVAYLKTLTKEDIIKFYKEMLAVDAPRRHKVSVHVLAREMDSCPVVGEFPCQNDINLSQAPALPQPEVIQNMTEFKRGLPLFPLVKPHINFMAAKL
# Numbers without * were called inactive. The entries come from a sample that favours hits as a whole.
SMILES,IDE exosite FP
COCC(=O)N1[C@H](C#N)[C@H](c2ccccc2-c2cccc(C)c2)[C@H]1CO,-0.535
Cc1cccc(-c2ccc([C@H]3[C@H]4CN(C(=O)NC5CCCCC5)CC(=O)N4[C@H]3CO)cc2)c1,-9.45*
O=C(Cc1ccccc1)N1CC(=O)N2[C@H](CO)[C@H](c3ccc(Br)cc3)[C@H]2C1,-1.63
COc1cccc(S(=O)(=O)N[C@@H]2CC[C@H](CC(=O)NC3Cc4ccccc4C3)O[C@@H]2CO)c1,0.606
O=C(NC[C@@H]1[C@H](c2ccccc2)[C@H](CO)N1C(=O)C1CCC1)NC1CCCC1,-0.767
CC(C)NC(=O)Nc1ccc2c(c1)C(=O)N([C@H](C)CO)C[C@@H](C)[C@@H](CN(C)C(=O)C1CCCCC1)OCCCC[C@H](C)O2,2.19
O=C(NC1CCCCC1)N1CC(=O)N2[C@@H](CO)[C@H](c3ccc(-c4cccc(F)c4)cc3)[C@@H]2C1,-1.22
COc1cccc(CN2[C@@H]3CNC[C@H]2C3c2ccc(-c3ccc(C#N)cc3)cc2)c1 (some centres not stated),0.547
COc1ccccc1NC(=O)N1CCCCN2[C@@H](CO)[C@@H](c3ccc(-c4cccc(C)c4)cc3)[C@@H]2C1,-2.19
O=C(c1ccccc1)N1CC(=O)N2[C@H](CO)[C@H](c3ccc(/C=C/c4ccccc4)cc3)[C@@H]2C1,-2.8
O=S(=O)(c1ccccc1F)N1CC[C@@H]2[C@H](CO)Nc3ccc(C4=CCCCC4)cc3[C@@H]21,1.89
Cc1noc(C)c1NC(=O)Nc1ccc2c(c1)C(=O)N([C@H](C)CO)C[C@@H](C)[C@H](CN(C)Cc1ccc3c(c1)OCO3)OCCCC[C@@H](C)O2,2.74
COc1cccc(NC(=O)Nc2ccc3c(c2)C(=O)N(C)C[C@@H](OC)[C@@H](C)CN[C@@H](C)CO3)c1,-0.138
COc1ccc(-c2ccc([C@H]3[C@H](CO)N[C@@H]3C#N)cc2)cc1,1.62
O=C(c1ccccc1)N1CC(=O)N2[C@H](CO)[C@H](c3ccc(/C=C/c4ccccc4)cc3)[C@H]2C1,-8.37*
CCC(=O)N1CCCCN2[C@H](CO)[C@@H](c3ccc(/C=C/c4ccccc4)cc3)[C@H]2C1,-2.64
C/C=C/c1ccc([C@H]2[C@@H](CN(C)C(=O)CC)N(C(=O)C3CC3)[C@H]2CO)cc1,0.974
CN(C)CC(=O)N1[C@@H]2c3ccc(C4=CCCCC4)c(=O)n3C[C@@H]2[C@@H](CO)[C@@H]1C(=O)Nc1nccs1,-0.277
OC[C@@H]1[C@H](c2ccc(C3=CCCCC3)cc2)[C@@H]2CN(CCC(F)(F)F)CCCCN12,1.98
OC[C@@H]1[C@@H](c2ccc(C#CC3(O)CCCC3)cc2)[C@@H]2CN(Cc3ccncc3)CCCCN12,2.16
CCCNC(=O)N1CC(=O)N2[C@H](CO)[C@@H](c3ccc(C#Cc4cccc(F)c4)cc3)[C@@H]2C1,-6.36*
C/C=C/c1ccc([C@H]2[C@@H](CO)N(C(=O)CN(C)C)[C@@H]2CNC(=O)CC)cc1,1.86
Cc1cccc(-c2ccc([C@H]3[C@@H](CO)N4CCCCN(C(=O)NC(C)C)C[C@@H]34)cc2)c1,-6.02*
CCC(=O)Nc1ccc2c(c1)C(=O)N(C)C[C@H](OC)[C@@H](C)CN(C(=O)Cc1cccnc1)[C@@H](C)CO2,2.68
CCC(=O)N1CCCCN2[C@@H](CO)[C@H](c3ccc(C#CCOC)cc3)[C@@H]2C1,2.79
SMILES,IDE exosite FP
Cc1ccccc1-c1ccccc1[C@H]1[C@@H](CO)N(C(=O)c2ccccc2)[C@H]1C#N,1.31
COCC(=O)N1CCCCN2[C@@H](CO)[C@@H](c3ccc(-c4ccc(OC)cc4)cc3)[C@@H]2C1,0.405
COc1ccc2c3c([nH]c2c1)[C@H](CO)N(C(=O)c1ccc(F)cc1)CC31CCN(S(=O)(=O)c2cccs2)CC1,-1.02
O=C(C1CC1)N1CC(=O)N2[C@@H](CO)[C@H](c3ccc(C#CCc4ccccc4)cc3)[C@@H]2C1,-0.585
O=C(c1cccnc1)N1CC(=O)N2[C@@H](CO)[C@H](c3ccc(/C=C/c4ccccc4)cc3)[C@@H]2C1,-15*
C[C@@H]1CN([C@@H](C)CO)C(=O)c2cc(NS(C)(=O)=O)ccc2O[C@@H](C)CCCCO[C@@H]1CN(C)C(=O)Cc1ccccc1,1.61
COc1ccccc1NC(=O)N1C[C@H](O)COC[C@H]2O[C@@H](CC(=O)NCCc3ccncc3)CC[C@@H]21,-0.102
CN1CCN(C(=O)C[C@@H]2CC[C@@H]3[C@H](COc4ccc(NC(=O)C5CCOCC5)cc4C(=O)N3C)O2)CC1,0.0308
COc1cccc(NC(=O)N[C@@H]2CC[C@H](CC(=O)N3CCN(C)CC3)O[C@H]2CO)c1,0.114
O=C(c1cnccn1)N1CC(=O)N2[C@H](CO)[C@@H](c3ccc(-c4cccc(F)c4)cc3)[C@@H]2C1,-3.68*
COc1cccc(C#Cc2ccc([C@@H]3[C@H](CO)N4C(=O)CN(C(=O)Cc5cccnc5)C[C@@H]34)cc2)c1,-4.12*
COc1cccc(-c2ccc(C3[C@@H]4CN(C(=O)C5CCCCC5)C[C@H]3N4)cc2)c1 (some centres not stated),-0.312
COc1ccccc1NC(=O)N1C[C@@H](O)COC[C@H]2O[C@H](CC(=O)NCCc3ccncc3)CC[C@@H]21,1.56
CO[C@H]1CN(C)C(=O)c2cc(NC(=O)c3cnccn3)ccc2OC[C@@H](C)NC[C@@H]1C,2
COc1ccc(S(=O)(=O)N2CCCCN3[C@@H](CO)[C@H](c4ccc(C#CC(C)C)cc4)[C@@H]3C2)cc1,4.08
Cc1nc(N2[C@H](C#N)[C@H](c3ccccc3)[C@H]2CO)sc1C,-0.233
O=C(c1cccnc1)N1CC(=O)N2[C@H](CO)[C@H](c3ccc(/C=C/c4ccccc4)cc3)[C@H]2C1,-16.4*
CCS(=O)(=O)N1CC(=O)N2[C@@H](CO)[C@H](c3ccc(-c4ccccc4C)cc3)[C@@H]2C1,-5.78*
O=C(C1CCC1)N1CC(=O)N2[C@H](CO)[C@@H](c3ccc(-c4cccnc4)cc3)[C@H]2C1,1.65
CN(C)CC(=O)N1[C@H](C#N)[C@H](c2ccccc2-c2ccc(C(=O)N(C)C)cc2)[C@@H]1CO,0.349
COc1cccc(C(=O)Nc2ccc3c(c2)OC[C@@H](C)N(CCc2ccccc2)C[C@@H](C)[C@H](OC)CN(C)C3=O)c1,-0.0137
CCCC#Cc1ccc([C@H]2[C@H]3CN(C(=O)NC4CCCC4)CC(=O)N3[C@H]2CO)cc1,-0.533
COc1ccccc1-c1ccc(C2[C@H]3CNC[C@@H]2N3Cc2cc(-c3ccccc3)on2)cc1 (some centres not stated),-1.14
CCCNC(=O)NC[C@@H]1[C@H](c2ccc(C3=CCCCC3)cc2)[C@H](CO)N1C(C)=O,-0.318
CN(C)C(=O)c1ccc(-c2ccc([C@H]3[C@H]4CN(C(=O)C5CCCC5)CC(=O)N4[C@H]3CO)cc2)cc1,1.86
SMILES,IDE exosite FP
COc1cc(CN2CC3(CCN(C(=O)Nc4c(C)noc4C)CC3)c3c(n(C)c4cc(OC)ccc34)[C@@H]2CO)cc(OC)c1,-3.38*
N#C[C@H]1[C@@H](c2ccccc2-c2ccc(F)cc2)[C@H](CO)N1C(=O)Cc1ccccc1,4.17
COCC(=O)N(C[C@H]1N[C@@H](CO)[C@@H]1c1ccc(-c2cccnc2)cc1)C(C)C,-0.768
CO[C@H]1CN(C)C(=O)c2cc(NC(=O)NC(C)C)ccc2OC[C@H](C)N(Cc2ccccc2)C[C@H]1C,-0.83
O=C(Nc1cccc(F)c1)N1CC(=O)N2[C@H](C1)[C@@H](c1ccc(-c3ccc(F)cc3)cc1)[C@@H]2CO,1.33
O=C(Cc1ccccn1)N1CC(=O)N2[C@@H](CO)[C@@H](c3ccc(-c4ccccc4)cc3)[C@@H]2C1,-5.63*
O=C(NC1CCCC1)N1CCCCN2[C@H](CO)[C@H](c3ccc(/C=C/c4ccccc4)cc3)[C@@H]2C1,-9.7*
